In PubChem BioAssay AID1159580 (chemical genetic matrix, 2015):
The campaign covered roughly 5,500 compounds. About 2,000 (36%) were called active. About 18% were inconclusive and are not listed. No stated cut-off is given here; in the data, active means normalized growth mostly below about 0.91 (no sharp cut-off); inconclusive means no clear call, values can overlap the other calls; inactive means mostly above about 0.92. The list shows a part of the results.

Test: chemical genetic growth profiling, strain panel (AID 1159580);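 further: tested at 20 µM; growth read once vehicle control cultures reached saturation at 30 °C; 1 = growth at the plate median or of vehicle wells; lower values mean less growth of the strain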
Conditions: S. cerevisiae deletion strains, growth OD

Measured: normalized growth

NNCc1ccccc1
inactive: locus YAL021C, strain ccr4, hits give low values 0.993 | locus YAL026C, strain drs2, hits give low values 0.986 | locus YAL030W, strain snc1, hits give low values 0.979 | locus YBL061C, strain skt5, hits give low values 0.983 | locus YBR009C, strain hhf1, hits give low values 1 | locus YBR023C, strain chs3, hits give low values 0.982 | locus YBR171W, strain sec66, hits give low values 0.97 | locus YBR231C, strain swc5, hits give low values 1.01 | locus YBR279W, strain paf1, hits give low values 0.982 | locus YCL011C, strain gbp2, hits give low values 0.99 | locus YCL016C, strain dcc1, hits give low values 0.982 | locus YCL069W, strain vba3, hits give low values 0.993 | locus YCR088W, strain abp1, hits give low values 0.974 | locus YDL005C, strain med2, hits give low values 0.992 | locus YDL040C, strain nat1, hits give low values 0.971 | locus YDR001C, strain nth1, hits give low values 0.989 | locus YDR069C, strain doa4, hits give low values 0.976 | locus YDR137W, strain rgp1, hits give low values 0.96 | locus YDR159W, strain sac3, hits give low values 0.983 | locus YDR195W, strain ref2 1.02 | locus YDR297W, strain sur2, hits give low values 0.989 | locus YDR334W, strain swr1, hits give low values 0.99 | locus YDR335W, strain msn5, hits give low values 1 | locus YDR392W, strain spt3, hits give low values 1 | locus YEL003W, strain gim4, hits give low values 0.996 | locus YEL037C, strain rad23, hits give low values 0.991 | locus YEL061C, strain CIN8 (second series), hits give low values 0.978 | locus YER015W, strain faa2, hits give low values 0.999 | locus YER016W, strain bim1, hits give low values 0.998 | locus YER111C, strain swi4, hits give low values 0.988 | locus YER155C, strain BEM2 (second series), hits give low values 0.989 | locus YFR010W, strain ubp6, hits give low values 0.989 | locus YGL167C, strain pmr1, hits give low values 0.989 | locus YGL173C, strain kem1, hits give low values 0.961 | locus YGL227W, strain vid30, hits give low values 0.994 | locus YGL240W, strain doc1, hits give low values 0.98 | locus YGL253W, strain hxk2, hits give low values 0.993 | locus YHR013C, strain ard1, hits give low values 1.03 | locus YHR027C, strain rpn1, hits give low values 0.997 | locus YHR142W, strain chs7, hits give low values 0.985 | locus YJL092W, strain hpr5, hits give low values 0.993 | locus YJL095W, strain BCK1 (second series), hits give low values 0.986 | locus YJL115W, strain asf1, hits give low values 0.987 | locus YJL129C, strain trk1, hits give low values 0.978 | locus YJL154C, strain vps35, hits give low values 0.986 | locus YJL164C, strain tpk1, hits give low values 0.98 | locus YJL166W, strain qcr8, hits give low values 0.997 | locus YJL187C, strain SWE1, hits give low values 0.987 | locus YKL160W, strain elf1, hits give low values 0.988 | locus YKR026C, strain gcn3, hits give low values 0.974 | locus YKR091W, strain srl3, hits give low values 0.985 | locus YLL001W, strain dnm1, hits give low values 0.983 | locus YLL026W, hits give low values 1 | locus YLL041C, strain sdh2, hits give low values 0.992 | locus YLR027C, strain aat2, hits give low values 0.991 | locus YLR221C, strain rsa3, hits give low values 0.978 | locus YLR258W, strain gsy2, hits give low values 0.987 | locus YLR262C, strain YPT6 (second series), hits give low values 0.906 | locus YLR320W, strain mms22, hits give low values 0.993 | locus YLR342W, strain FKS1, hits give low values 0.981 | locus YLR357W, strain rsc2, hits give low values 0.967 | locus YLR370C, strain arc18, hits give low values 0.983 | locus YLR384C, strain iki3, hits give low values 0.992 | locus YML120C, strain ndi1, hits give low values 0.979 | locus YMR058W, strain fet3, hits give low values 0.996 | locus YMR125W, strain sto1, hits give low values 0.986 | locus YMR129W, hits give low values 0.99 | locus YMR205C, strain PFK2, hits give low values 0.976 | locus YMR231W, strain pep5, hits give low values 0.994 | locus YNL071W, strain lat1, hits give low values 1.01 | locus YNL209W, strain ssb2, hits give low values 0.989 | locus YNL248C, strain rpa49, hits give low values 0.993 | locus YNL322C, strain KRE1 (second series), hits give low values 0.992 | locus YNR049C, strain mso1, hits give low values 0.99 | locus YOR001W, strain rrp6, hits give low values 0.994 | locus YOR070C, strain gyp1, hits give low values 0.989 | locus YOR080W, strain dia2, hits give low values 0.983 | locus YOR083W, strain WHI5, hits give low values 0.987 | locus YOR106W, strain vam3, hits give low values 0.963 | locus YOR265W, strain rbl2, hits give low values 1 | locus YOR270C, strain vph1, hits give low values 0.979 | locus YOR290C, strain snf2, hits give low values 0.987 | locus YPL051W, strain arl3, hits give low values 0.969 | locus YPL078C, strain atp4, hits give low values 0.997 | locus YPL106C, strain sse1, hits give low values 0.963 | locus YPL240C, strain hsp82, hits give low values 1
